According to the supplement of paper PMC6089552:
Screen size: about 3,200 compounds; about 300 (9.4%) showed activity. The sample holds actives, similar compounds and a random draw of the others, so the mix is not that of the screen. Unmarked numbers belong to inactive results.

Tested on: A673/TR/shEF
Assay: cell viability (LOESS-normalised, relative to median of negative controls) (log2 ratio); higher = more viable cells (less compound effect), active = hit call of the paper (over 3 MAD below the median)
Conditions: treatment time: 72 h
Method in brief: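 Doxycycline, present or absent from 24 h before compounds, was used to induce EWS-FLI1 shRNA knockdown in A673/TR/shEF Ewing sarcoma cells at 1,500 per well in 384-well plates. Cells then received library compounds at two or more concentrations, or DMSO controls, for three days. Viability was measured by CellTiter-Glo luminescence on an Envision reader, and per-plate LOESS correction, division by the negative-control median and log2 transformation followed.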

[1] = 0.25 µM, library screen: screen1, EWS-FLI1 expression: high (no doxycycline)
[2] = 0.25 µM, library screen: screen1, EWS-FLI1 expression: low (doxycycline-induced shRNA knockdown)
[3] = 2.5 µM, library screen: screen1, EWS-FLI1 expression: high (no doxycycline)
[4] = 2.5 µM, library screen: screen1, EWS-FLI1 expression: low (doxycycline-induced shRNA knockdown)
[5] = 0.103 µM, library screen: screen3, EWS-FLI1 expression: high (no doxycycline)
[6] = 0.103 µM, library screen: screen3, EWS-FLI1 expression: low (doxycycline-induced shRNA knockdown)
[7] = 0.308 µM, library screen: screen3, EWS-FLI1 expression: high (no doxycycline)
[8] = 0.308 µM, library screen: screen3, EWS-FLI1 expression: low (doxycycline-induced shRNA knockdown)
[9] = 0.926 µM, library screen: screen3, EWS-FLI1 expression: high (no doxycycline)
[10] = 0.926 µM, library screen: screen3, EWS-FLI1 expression: low (doxycycline-induced shRNA knockdown)
[11] = 2.8 µM, library screen: screen3, EWS-FLI1 expression: high (no doxycycline)
[12] = 2.8 µM, library screen: screen3, EWS-FLI1 expression: low (doxycycline-induced shRNA knockdown)
[13] = 8.3 µM, library screen: screen3, EWS-FLI1 expression: high (no doxycycline)
[14] = 8.3 µM, library screen: screen3, EWS-FLI1 expression: low (doxycycline-induced shRNA knockdown)
[15] = 25 µM, library screen: screen3, EWS-FLI1 expression: high (no doxycycline)
[16] = 25 µM, library screen: screen3, EWS-FLI1 expression: low (doxycycline-induced shRNA knockdown)
[17] = 0.25 µM, library screen: screen2, EWS-FLI1 expression: high (no doxycycline)
[18] = 0.25 µM, library screen: screen2, EWS-FLI1 expression: low (doxycycline-induced shRNA knockdown)
[19] = 2.5 µM, library screen: screen2, EWS-FLI1 expression: high (no doxycycline)
[20] = 2.5 µM, library screen: screen2, EWS-FLI1 expression: low (doxycycline-induced shRNA knockdown)

COc1ccccc1-c1coc2cc(O)ccc2c1=O
cell viability (log2) [1]: 0.111
cell viability (log2) [2]: 0.0685
cell viability (log2) [3]: 0.111
cell viability (log2) [4]: -0.0147

COc1cc(C(=O)O)c(O)c2c1OCO2
cell viability (log2) [1]: -0.00582
cell viability (log2) [2]: -0.144
cell viability (log2) [3]: 0.116
cell viability (log2) [4]: -0.0061

C[C@@H]1C[C@H]2[C@@H]3C[C@H](F)C4=CC(=O)C=C[C@]4(C)[C@@]3(F)[C@@H](O)C[C@]2(C)[C@H]1C(=O)COC(=O)C(C)(C)C
cell viability (log2) [1]: 0.00935
cell viability (log2) [2]: -0.0577
cell viability (log2) [3]: 0.0831
cell viability (log2) [4]: -0.0529

COc1cc(O)c(C(=O)c2ccccc2)c(OC)c1
cell viability (log2) [1]: 0.0618
cell viability (log2) [2]: 0.0186
cell viability (log2) [3]: 0.0469
cell viability (log2) [4]: 0.0894

OC[C@H]1O[C@@](CO)(O[C@H]2O[C@H](CO)[C@@H](O)[C@H](O)[C@H]2O)[C@@H](O[C@H]2O[C@H](CO)[C@@H](O)[C@H](O)[C@H]2O)[C@@H]1O
cell viability (log2) [1]: 0.0123
cell viability (log2) [2]: 0.0415
cell viability (log2) [3]: 0.0346
cell viability (log2) [4]: 0.126

COCCOC(=O)C1=C(C)NC(=S)NC1c1ccccc1OC (stereo not drawn)
cell viability (log2) [1]: 0.0949
cell viability (log2) [2]: 0.0382
cell viability (log2) [3]: 0.0563
cell viability (log2) [4]: 0.0651

C=CC(C)(CCC1C(=C)CC(OC(C)=O)C2C(C)(C)CCCC12C)OC(C)=O (stereo not drawn)
cell viability (log2) [1]: 0.025
cell viability (log2) [2]: 0.066
cell viability (log2) [3]: 0.163
cell viability (log2) [4]: -0.0558

O=C1[C@H](Cc2ccc(O)cc2)N2C(=O)CCN(C(=O)NCc3ccccc3)[C@H]2CN1Cc1cccc2ccccc12
cell viability (log2) [5]: -0.0101
cell viability (log2) [6]: 0.068
cell viability (log2) [7]: 0.0453
cell viability (log2) [8]: 0.0327
cell viability (log2) [9]: 0.0157
cell viability (log2) [10]: 0.0736
cell viability (log2) [11]: 0.0365
cell viability (log2) [12]: 0.0441
cell viability (log2) [13]: -0.0756
cell viability (log2) [14]: -0.205
cell viability (log2) [15]: -1.07 (active)
cell viability (log2) [16]: -1.18 (active)

O=C(O)[C@@H]1C2CC3c4[nH]c5ccccc5c4CCN3CC2CC[C@@H]1O (stereo partly drawn)
cell viability (log2) [1]: 0.0321
cell viability (log2) [2]: 0.0471
cell viability (log2) [3]: 0.097
cell viability (log2) [4]: 0.142

N=c1ccn2c(n1)O[C@H]1[C@H](O)[C@@H](CO)O[C@H]12
cell viability (log2) [1]: -0.254 (active)
cell viability (log2) [2]: 0.0178
cell viability (log2) [17]: -0.122 (active)
cell viability (log2) [18]: 0.0732
cell viability (log2) [3]: -1.03 (active)
cell viability (log2) [4]: -0.19 (active)
cell viability (log2) [19]: -0.641 (active)
cell viability (log2) [20]: 0.0215

NC(=O)c1ncn([C@@H]2O[C@H](CO)[C@@H](O)[C@H]2O)c1O
cell viability (log2) [1]: 0.115
cell viability (log2) [2]: 0.116
cell viability (log2) [17]: 0.21
cell viability (log2) [18]: 0.141
cell viability (log2) [3]: 0.0737
cell viability (log2) [4]: 0.176
cell viability (log2) [19]: 0.0545
cell viability (log2) [20]: 0.0404

Nc1ccn([C@@H]2O[C@H](CO)[C@@H](O)[C@H]2O)c(=O)n1
cell viability (log2) [1]: 0.138
cell viability (log2) [2]: 0.019
cell viability (log2) [3]: 0.237
cell viability (log2) [4]: 0.0416

NC(=O)c1ncn([C@@H]2O[C@H](CO)[C@@H](O)[C@H]2O)n1
cell viability (log2) [5]: 0.0479
cell viability (log2) [6]: -0.00301
cell viability (log2) [1]: 0.0242
cell viability (log2) [2]: -0.0375
cell viability (log2) [17]: 0.0942
cell viability (log2) [18]: 0.138
cell viability (log2) [7]: 0.00539
cell viability (log2) [8]: 0.013
cell viability (log2) [9]: 0.012
cell viability (log2) [10]: 0.0638
cell viability (log2) [3]: 0.0898
cell viability (log2) [4]: -0.0568
cell viability (log2) [19]: 0.148
cell viability (log2) [20]: 0.053
cell viability (log2) [11]: -0.0142
cell viability (log2) [12]: -0.0276
cell viability (log2) [13]: 0.0371
cell viability (log2) [14]: 0.0291
cell viability (log2) [15]: 0.13
cell viability (log2) [16]: 0.0392

Nc1ccn([C@H]2CC[C@@H](CO)O2)c(=O)n1
cell viability (log2) [5]: 0.122
cell viability (log2) [6]: 0.0536
cell viability (log2) [17]: 0.188
cell viability (log2) [18]: 0.111
cell viability (log2) [7]: 0.116
cell viability (log2) [8]: 0.0808
cell viability (log2) [9]: 0.123
cell viability (log2) [10]: 0.139
cell viability (log2) [19]: 0.0418
cell viability (log2) [20]: 0.107
cell viability (log2) [11]: 0.148
cell viability (log2) [12]: 0.0816
cell viability (log2) [13]: 0.0629
cell viability (log2) [14]: 0.0663
cell viability (log2) [15]: 0.132
cell viability (log2) [16]: 0.176

NC(=O)c1ncn([C@@H]2O[C@H](CO)[C@@H](O)[C@H]2O)c1N
cell viability (log2) [5]: 0.135
cell viability (log2) [6]: 0.0617
cell viability (log2) [7]: 0.0707
cell viability (log2) [8]: 0.0876
cell viability (log2) [9]: 0.088
cell viability (log2) [10]: 0.0588
cell viability (log2) [11]: 0.1
cell viability (log2) [12]: 0.0775
cell viability (log2) [13]: 0.0463
cell viability (log2) [14]: 0.126
cell viability (log2) [15]: 0.13
cell viability (log2) [16]: 0.087

Nc1ccn([C@@H]2CS[C@H](CO)O2)c(=O)n1
cell viability (log2) [5]: 0.125
cell viability (log2) [6]: 0.0191
cell viability (log2) [7]: 0.0768
cell viability (log2) [8]: 0.0559
cell viability (log2) [9]: 0.0245
cell viability (log2) [10]: 0.0926
cell viability (log2) [11]: 0.132
cell viability (log2) [12]: 0.0391
cell viability (log2) [13]: 0.0536
cell viability (log2) [14]: 0.0703
cell viability (log2) [15]: 0.101
cell viability (log2) [16]: 0.0951

C[N+](C)(C)CCOP(=O)([O-])OP(=O)(O)OC[C@H]1O[C@@H](n2ccc(N)nc2=O)[C@H](O)[C@@H]1O
cell viability (log2) [17]: 0.0983
cell viability (log2) [18]: 0.0319
cell viability (log2) [19]: 0.095
cell viability (log2) [20]: 0.0926
